# Values joined by “and” are separate entries in the source; they are usually repeats but may differ in a detail not shown here. Equal entries are not always repeated. Records with an inconclusive call do not appear. Where a call stands in place of a potency, no number is given. The source holds several records for some structures; these can differ, active in one and inactive in another. Active and inactive are the calls of the source. Unless noted, the call rests on the fitted dose curve; in most records, active means well fitted curve in the direction sought with a large enough effect; inconclusive means small, poorly fitted or top-dose-only effect, or another doubt; inactive means no such curve, though single readings can be large; an effect the other way counts as inactive or inconclusive.
# Assays:
# [1] = biological target: Arylsulfatase A (Homo sapiens) (UniProt P15289); assay: qHTS screen for enhancers of Arylsulfatase A (ASA1): LOPAC Validation Assay (AID 720538); further: potency means the concentration at half of the fitted maximal effect
# Sequence of Arylsulfatase A (Homo sapiens) (P15289 whole entry, looked up): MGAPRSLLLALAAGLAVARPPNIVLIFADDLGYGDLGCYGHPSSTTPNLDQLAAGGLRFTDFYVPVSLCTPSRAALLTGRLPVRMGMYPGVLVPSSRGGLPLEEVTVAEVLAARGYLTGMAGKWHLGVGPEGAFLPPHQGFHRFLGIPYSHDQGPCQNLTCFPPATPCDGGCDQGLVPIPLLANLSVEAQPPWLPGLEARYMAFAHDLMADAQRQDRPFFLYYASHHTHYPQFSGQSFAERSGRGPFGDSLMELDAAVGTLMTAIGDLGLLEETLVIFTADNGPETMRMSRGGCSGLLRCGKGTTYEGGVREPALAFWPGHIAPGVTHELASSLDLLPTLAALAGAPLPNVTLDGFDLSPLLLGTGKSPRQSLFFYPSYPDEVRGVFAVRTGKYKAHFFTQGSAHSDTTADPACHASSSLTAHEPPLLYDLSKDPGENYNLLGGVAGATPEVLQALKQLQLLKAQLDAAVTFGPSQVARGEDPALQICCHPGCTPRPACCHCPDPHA
# Method in brief: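 SV40-transformed fibroblasts from an MLD patient (ASA-I179S) were treated with compound for 48 h at 37 C. They were then lysed with 0.5 mM pNCS substrate (final) for 14 h at room temperature and stopped with NaOH; signal read by fluorescence (Ex 525/Em 598 nm), with increase denoting enhanced activity.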
# [2] = qHTS for compounds that reverse cellular toxicity of Amyloid beta (A-beta) peptide in yeast: LOPAC Validation Assay (AID 720559)
# Method in brief: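 Yeast expressing toxic A-beta grown with pinned compounds at 30 C for 48 hr. Growth measured as absorbance at 600 nm; data normalized to DMSO and to an equimolar FeCl3/clioquinol mixture as positive control.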
# [3] = qHTS for Activators of Parkin Expression: LOPAC Validation Assay (NLuc Reporter) (AID 720572)
# Method in brief: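 Neuronal cells with a Parkin promoter-driven FLuc/NLuc coincidence reporter were treated 24 h at 37 C in 7-point dose response (LOPAC). NLuc luminescence read after FLuc; signals normalized to DMSO and positive control (100%).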
# [4] = qHTS for Activators of Parkin Expression: LOPAC Validation Assay (FLuc Reporter) (AID 720573)
# Method in brief: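 Neuronal cell line stably expressing FLuc/NLuc coincidence reporter under the Parkin promoter, 1,500 cells/well, dosed 24 h after seeding in 7-point series for 24 h at 37 C. FLuc luminescence read; normalized to DMSO and positive control (100%).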
# [5] = qHTS assay for small molecule agonists of the antioxidant response element (ARE) signaling pathway measured by Nrf2-dependant transcriptional activity (AID 720636; active means well fitted curve in the direction sought with a large enough effect in the repeat runs; an effect the other way counts as inactive or inconclusive; further: potency means the concentration at half of the fitted maximal effect)
# Method in brief: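 Quantitative HTS format in HepG2 cells stably expressing an ARE-luciferase reporter; 16 hr compound treatment at 37 C, luciferase signal detected with ONE-Glo.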
# [6] = qHTS assay for small molecule agonists of the antioxidant response element (ARE) signaling pathway measured by Nrf2-dependant transcriptional activity - cell viability counter screen (AID 720653; active means well fitted curve in the direction sought with a large enough effect in the repeat runs; an effect the other way counts as inactive or inconclusive; further: potency means the concentration at half of the fitted maximal effect); conditions: ARE-bla HepG2 viability, CellTiter-Glo ATP luminescence, 16 h; max response: stronger effect = lower value
# Method in brief: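 ARE-bla HepG2 cells treated with compounds for 16 h at 37C; this counter screen measures viability as intracellular ATP by CellTiter-Glo luminescence after 30 min at room temperature.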
# [7] = biological target: T1, Hexokinase-4 (Homo sapiens) + Glucokinase regulatory protein (Homo sapiens) (UniProt P35557+Q14397); assay: qHTS assay for inhibitors of recombinant human GCK-GKRP interaction: Diaphorase-coupled assay (AID 743205)
# T1 sequence (P35557 whole entry, looked up): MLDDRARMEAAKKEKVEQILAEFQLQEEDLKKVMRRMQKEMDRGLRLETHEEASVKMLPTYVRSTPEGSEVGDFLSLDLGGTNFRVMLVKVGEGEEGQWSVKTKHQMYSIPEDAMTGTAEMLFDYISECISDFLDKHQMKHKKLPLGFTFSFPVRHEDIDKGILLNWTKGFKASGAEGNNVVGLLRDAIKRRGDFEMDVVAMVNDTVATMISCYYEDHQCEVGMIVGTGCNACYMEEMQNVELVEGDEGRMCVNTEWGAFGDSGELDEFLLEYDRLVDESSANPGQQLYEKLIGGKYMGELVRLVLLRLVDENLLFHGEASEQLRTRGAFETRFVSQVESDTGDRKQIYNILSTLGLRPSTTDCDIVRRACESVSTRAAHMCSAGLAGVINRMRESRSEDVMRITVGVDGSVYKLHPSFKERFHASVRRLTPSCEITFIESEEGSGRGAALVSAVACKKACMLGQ
# T1 sequence (Q14397 whole entry, looked up): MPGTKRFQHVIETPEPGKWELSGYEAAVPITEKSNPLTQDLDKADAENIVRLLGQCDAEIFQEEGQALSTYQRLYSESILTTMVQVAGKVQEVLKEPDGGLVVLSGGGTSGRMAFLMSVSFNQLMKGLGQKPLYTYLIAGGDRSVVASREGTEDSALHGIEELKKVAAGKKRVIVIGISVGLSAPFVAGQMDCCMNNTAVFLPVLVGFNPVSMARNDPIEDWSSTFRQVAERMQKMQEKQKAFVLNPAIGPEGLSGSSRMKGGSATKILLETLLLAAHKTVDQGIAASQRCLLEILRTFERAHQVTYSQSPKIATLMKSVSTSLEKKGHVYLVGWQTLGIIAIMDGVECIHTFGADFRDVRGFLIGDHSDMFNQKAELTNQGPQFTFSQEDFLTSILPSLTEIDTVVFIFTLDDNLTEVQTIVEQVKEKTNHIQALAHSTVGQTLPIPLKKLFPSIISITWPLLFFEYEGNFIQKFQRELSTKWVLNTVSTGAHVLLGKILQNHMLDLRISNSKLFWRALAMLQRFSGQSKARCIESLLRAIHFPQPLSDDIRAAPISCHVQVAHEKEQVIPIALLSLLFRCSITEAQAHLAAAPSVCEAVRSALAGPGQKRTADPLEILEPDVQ
# Method in brief: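 Compounds pre-incubated 20 min with substrate, then 10 nM GST-GCK with 10 nM FLAG-GKRP added. GCK activity coupled via G6PDH and diaphorase to resorufin (5 mM glucose, 0.4 mM ATP, 0.15 mM NADP+, pH 7.6), read kinetically over 30 minutes at Ex 525/Em 590 nm.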
# [8] = biological target: T1, Hexokinase-4 (Homo sapiens) + Glucokinase regulatory protein (Homo sapiens); assay: qHTS assay for inhibitors of recombinant human GCK-GKRP interaction: ADP-Glo assay (AID 743206)
# Method in brief: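 GST-GCK and FLAG-GKRP (15 nM each in the dispensed mix, with 2 uM S6P) react with 0.4 mM ATP and 5 mM glucose (final) in Hepes pH 7.6 for 60 min at room temperature. ADP is measured by ADP-Glo luminescence.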
# [9] = biological target: T1, Hexokinase-4 (Homo sapiens) + Glucokinase regulatory protein (Homo sapiens); assay: qHTS assay for inhibitors of recombinant human GCK-GKRP interaction: HTRF assay (AID 743207)
# Method in brief: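 HTRF binding of 5 nM GST-GCK and 5 nM FLAG-GKRP with 2 uM S6P in pH 7.1 Hepes buffer (MgCl2, KCl, DTT, Tween 20, BSA). Anti-FLAG XL665 and anti-GST donor added, 60 min at room temperature; 665/615 nm read, normalized to with- and without-GCK controls.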
# [10] = qHTS Assay for Identifying Gametocytocidal Compounds (AID 743244); further: potency means the concentration at half of the fitted maximal effect;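 on max response: actives lower the fluorescent signal which means gametocytes are killed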; conditions: P. falciparum 3D7 stage III-V gametocytes, alamarBlue, 72 h; max response: stronger effect = lower value
# Method in brief: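 3D7 gametocytes, stages III–V, 20,000/well; cpd 72 h, 37 °C/5% CO2; + alamarBlue 24 h; fluor. Ex 525/Em 598.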
# [11] = qHTS assay for cell viability of HEK293 cells (AID 743288); conditions: ATP luminescence (CellTiter-Glo), 18 h; max response: stronger effect = lower value; further: nearly all actives have a fitted effect of over 50% in size; further: potency means the concentration at half of the fitted maximal effect
# Method in brief: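 Parental HEK293 cells, 2,000 per well, preincubated at least 5 h at 37 C, then exposed to compounds in DMSO for 18 h at 37 C. Viability by CellTiter-Glo ATP luminescence after 30 min at room temperature.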
# [12] = qHTS assay for cell viability of the p53RE-bla HCT-116 cell line (AID 743292); further: nearly all actives have a fitted effect of over 55% in size; further: potency means the concentration at half of the fitted maximal effect
# Method in brief: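 Viability of compound-treated p53RE-bla HCT-116 cells is taken from ATP-dependent luciferase luminescence. Treatment lasts 16 h at 37 C after a 5 h settling period; detection follows 30 min at room temperature.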
# [13] = qHTS profiling of the MIPE4 collection as inhibitors of Plasmodium falciparum (3D7) proliferation (AID 743344; call rule not given here); conditions: P. falciparum 3D7 in erythrocytes, SYBR Green DNA fluorescence, 72 h; at 28.5 µM (top of the series) unless noted
# Method in brief: (§1)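 Erythrocytes infected with P. falciparum (0.3% parasitemia, 2.5% hematocrit) incubated with compounds 72 h at 37 C, 5% CO2. Lysis with saponin/Triton buffer containing SYBR Green I, overnight at room temperature in the dark; DNA fluorescence (485/535 nm) normalised to 0.29 uM artemisinin and DMSO.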
# [14] = qHTS profiling of the MIPE4 collection as inhibitors of Plasmodium falciparum (DD2) proliferation (AID 743345; call rule not given here); conditions: P. falciparum Dd2 in erythrocytes, SYBR Green DNA, 72 h; at 28.5 µM (top of the series) unless noted
# Method in brief: as §1
# [15] = qHTS profiling of the MIPE4 collection as inhibitors of Plasmodium falciparum (DD2) proliferation (Rep 2) (AID 743346; call rule not given here); conditions: P. falciparum Dd2 in erythrocytes, SYBR Green DNA, 72 h; at 28.5 µM (top of the series) unless noted
# Method in brief: as §1
# [16] = qHTS profiling of the MIPE4 collection as inhibitors of Plasmodium falciparum (HB3) proliferation (AID 743347; call rule not given here); conditions: P. falciparum HB3 in erythrocytes, SYBR Green DNA, 72 h; at 28.5 µM (top of the series) unless noted
# Method in brief: as §1
# [17] = qHTS for small molecule inhibitors of Yes1 kinase: Counter Assay (AID 686950);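 further: no kinase present so only ADP-Glo detection of a fixed ADP amount is tested; luminescence from ADP-Glo reporting ADP in a fixed ATP and ADP mixture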
# Method in brief: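 Enzyme-free detection counter-screen: compounds preincubated 20 min in buffer, then 0.08 mM ATP plus 0.02 mM ADP added for 60 min at room temperature; ADP-Glo luminescence. Buffer 50 mM Tris pH 7.5, 10 mM MgCl2, 150 mM NaCl; normalized to ATP+ADP and ATP-only controls.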
# [18] = qHTS profiling for inhibitors of Plasmodium falciparum (3D7) proliferation (AID 743322);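 further: infected erythrocytes exposed to compound for 72 h before lysis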; conditions: P. falciparum 3D7 proliferation; at 28.7 µM (top of the series)
# Method in brief: as §1
# [19] = qHTS profiling for inhibitors of Plasmodium falciparum (DD2) proliferation (AID 743323; call rule not given here); conditions: lower = more inhibition; at 28.7 µM (top of the series)
# Method in brief: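 P. falciparum Dd2-infected erythrocytes (0.3% parasitemia, 2.5% hematocrit) exposed 72 h at 37 C, 5% CO2. Lysis with SYBR Green, overnight at room temperature, fluorescence 485/535 nm; normalized to 0.29 uM artemisinin and DMSO.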
# [20] = qHTS profiling for inhibitors of Plasmodium falciparum (HB3) proliferation (AID 743324); conditions: Plasmodium falciparum HB3 blood-stage proliferation; at 28.7 µM (top of the series)
# Method in brief: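 P. falciparum HB3 grown in erythrocytes (0.3% parasitemia, 2.5% hematocrit final) with compound for 72 h at 37 C, 5% CO2. Parasite DNA detected by SYBR Green after saponin/triton lysis overnight; normalized to 0.29 uM artemisinin and DMSO.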
structure (smiles),measurement,setting,value
CNCC(O)c1ccc(O)cc1 (stereo not given),Potency,[1],inactive
same,outcome,[2],inactive
same,outcome,[3],inactive
same,outcome,[4],inactive
same,Potency,[5],inactive
same,max response,[6],12.1% (inactive)
same,outcome,[7],inactive
same,outcome,[8],inactive
same,outcome,[9],inactive
same,max response,[10],28.1% (inactive)
same,max response,[11],-7.41% (inactive)
same,Potency,[12],inactive
same,"parasite growth, % of DMSO control",[13],81.9%
same,"parasite growth remaining, % of DMSO control (lower = more inhibition)",[14],99.8%
same,"parasite growth, % of control (lower = inhibition)",[15],71%
same,"growth, % of control",[16],53.7%
CC[C@@H](CO)NC(=O)[C@@H]1C=C2c3cccc4[nH]cc(c34)C[C@H]2N(C)C1,Potency,[1],inactive
same,outcome,[2],inactive
same,outcome,[3],inactive
same,outcome,[4],inactive
same,outcome,[7],inactive
same,outcome,[8],inactive
same,outcome,[9],inactive
C[C@@H]1[C@@H](CC(C[C@H]2O[C@@H]3O[C@]4(C)CC[C@@H]5[C@H](C)CC[C@@H]([C@H]2C)[C@@]35OO4)C[S+](=O)([O-])c2ccc(COC(=O)N(C)C)cc2)O[C@@H]2O[C@]3(C)CC[C@H]4[C@H](C)CC[C@@H]1[C@@]24OO3 (stereo not given in full),outcome,[17],inactive
same,Potency,[10],2.3 nM (active)
same,remaining parasite growth % (stronger effect = lower value),[18],-0.6%
same,"activity, percent of control",[19],-0.0428%
same,"remaining proliferation (% of control), lower = more inhibition",[20],0.323%
same,"parasite growth, % of DMSO control",[13],25.5%
same,"parasite growth remaining, % of DMSO control (lower = more inhibition)",[14],6.65%
same,"parasite growth, % of control (lower = inhibition)",[15],23.2%
same,"growth, % of control",[16],20.9%
Oc1ccccc1-c1ccccc1,Potency,[5],inactive
same,Potency,[6],251 µM (active)
same,max response,[6],-12.4% (inactive) and -2.58% (inactive) and -3.94% (inactive)
same,Potency,[11],891 µM (active)
same,max response,[11],-4.38% (inactive) and -13.9% (inactive) and 2.52% (inactive)
same,Potency,[12],inactive and 708 µM (active)
Oc1cccc2cccnc12,Potency,[5],42.2 µM (active)
same,max response,[6],-16.3% (inactive)
same,Potency,[10],11.2 µM (active) and 25.1 µM (active)
same,max response,[11],-19.7% (inactive)
same,Potency,[12],inactive
CC[C@@H](CO)NC(=O)[C@@H]1C=C2c3cccc4c3c(cn4C)C[C@H]2N(C)C1,Potency,[1],inactive
same,outcome,[2],inactive
same,outcome,[3],inactive
same,outcome,[4],inactive
same,outcome,[8],inactive
same,outcome,[9],inactive
same,max response,[10],1.36% (inactive)
O=c1[nH]cc(F)c(=O)[nH]1,outcome,[2],inactive
same,"parasite growth, % of DMSO control",[13],42.1%
same,"parasite growth, % of control (lower = inhibition)",[15],44.8%
same,"growth, % of control",[16],85.2%
O=C1NCN(c2ccccc2)C12CCN(CC1COc3ccccc3O1)CC2 (stereo not given),Potency,[1],3.01 µM (active)
same,outcome,[2],inactive
same,outcome,[3],inactive
same,outcome,[4],inactive
same,outcome,[7],inactive
same,outcome,[8],inactive
same,outcome,[9],inactive
same,max response,[10],-1.23% (inactive) and 22.3% (inactive)
NC(=Nc1ccccc1)Nc1ccccc1,max response,[6],3.18% (inactive)
Cc1ncc(CNC(=O)N(CCCl)N=O)c(N)n1,outcome,[2],inactive
same,outcome,[3],inactive
same,outcome,[4],inactive
same,outcome,[7],inactive
same,outcome,[8],inactive
same,outcome,[9],inactive
same,max response,[10],-1.52% (inactive) and 11.3% (inactive)
